Bioassay records from PubChem.
Compounds with a hit are over-represented: about 19% of the library has one in this group of screens.
KB-3-1 cytotox: KB-3-1 parental cell cytotoxicity | KB-3-1 viability, CellTiter-Glo ATP luminescence, 72 h | Potency, µM (doses to about 46.1 µM), hits mostly cytotoxic | 400,000 compounds, 1.4% hits; note: nearly all actives have a fitted effect of over 60% in size
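Luminescent ATP read-out (CellTiter-Glo) measures survival of drug-naive KB-3-1 cells after 72 h compound exposure at 37 °C. Titration series was screened from lowest to highest concentration, with DMSO vehicle plates as background controls.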
KB-V1 cytotox: KB-V1 MDR subline cytotoxicity; 400,000 compounds, 3.4% hits; KB-V1 MDR cells viability, CellTiter-Glo, 72 h; Potency, µM (highest dose often 46.1 µM), most hits filed as cytotoxic; note: nearly all actives have a fitted effect of over 60% in size
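Luminescent ATP read-out (CellTiter-Glo, 10 min) measures survival of drug-selected KB-V1 MDR cells after 72 h, 37 degrees C compound exposure. Medium: phenol-red-free DMEM, 10% FBS. Values from fitted concentration-response curves.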
HT1080-NT tox: kills 2HG-producing HT-1080-NT fibrosarcoma cells; Potency, µM (top dose mostly 46.1 µM), inactives show top-dose activity, negative = less viability, actives largely listed as cytotoxic; HT-1080-NT fibrosarcoma viability, CellTiter-Glo ATP luminescence, 48 h; 360,000 compounds, 1.6% hits;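 note: NT is the 2HG producing partner of a matched IDH1 knockdown line; 0% = DMSO-treated cells and -100% = media-only wells without cells; nearly all actives have a fitted effect of over 55% in size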
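Luminescent CellTiter-Glo readout after 48 hours of compound exposure at 37 degrees C defined viability of HT-1080-NT cells. Activity was normalized to DMSO wells and cell-free media wells; concentration-response curves were fitted and assigned curve classes.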
TDP1 cell CPT: DT40-hTDP1 cell growth loss with CPT. chicken DT40 Tdp1-/-;hTDP1 cells + 20 nM CPT, ATP luminescence, 48 h. Potency, µM (titrated, usually from 46.2 µM), for the others: top-dose activity change, negative = growth inhibition, hits mostly inhibitors. 420,000 compounds, 12% hits. AID 686979; note: nearly all actives have a fitted effect of over 55% in size
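Cell growth measured by CellTiter-Glo luminescence after a minimum 48 h, 37 C compound exposure with 20 nM CPT in Tdp1-knockout DT40 cells stably expressing hTDP1, seeded 400/well; qHTS titration format.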
HT1080 IDH1KD tx: HT-1080 IDH1 knockdown cell toxicity (counter line) | 360,000 compounds, 2% hits | Potency, µM (top dose mostly 46.1 µM), inactives show at the top dose activity, negative = toxicity, usual class: cytotoxic | HT-1080 IDH1 knockdown viability, ATP luminescence, 48 h;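 note: 0% = DMSO wells and -100% = cell-free medium wells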
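Knockdown cells (IDH1KD HT-1080) received compounds 2 h after plating at 750 cells/well and were kept 48 h at 37 °C in 5% FBS RPMI. A CellTiter-Glo luminescence read gave % activity for curve fitting.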
TDP1 cell noCPT: qHTS for Inhibitors of human tyrosyl-DNA phosphodiesterase 1 (TDP1): qHTS in cells in absence of CPT. DT40 Tdp1-/- hTDP1 cells, no CPT, ATP luminescence, 48 h. Potency, µM (top dose mostly 46.2 µM), for the others: at the highest dose activity change, negative = growth inhibition, most hits filed as inhibitors. 420,000 compounds, 15% hits. AID 686978, 2013; note: nearly all actives have a fitted effect of over 55% in size
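Compound effects on proliferation are scored in DT40 Tdp1-/-;hTDP1 cells in the absence of CPT. ATP levels (CellTiter-Glo luminescence) are recorded after a ≥48 hr, 37 °C incubation.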
Starred values were filed as active, the others as inactive; i = inactive; u = inconclusive; x = not tested or not shown; [ ] = another dose, or the depositor's remark. Calls come from the whole dose curve; as a rule, active = well fitted curve in the direction sought with a large enough effect; inconclusive = small, poorly fitted or top-dose-only effect, or another doubt; inactive = no such curve, though single readings can be large; an effect the other way counts as inactive or inconclusive. Unless noted, % is set by controls: 0 for no effect and ±100 for the full control effect; potency is the fitted concentration of half-maximal effect.

SMILES	KB-3-1 cytotox	KB-V1 cytotox	HT1080-NT tox	TDP1 cell CPT	HT1080 IDH1KD tx	TDP1 cell noCPT
COc1ccc(N2CCN(C(=O)c3cc4c(C)nc5ccccc5c4o3)CC2)cc1	i	u	-12%	16µM*	1%	9.2µM*
CCCn1ncc(CN2CCC(n3nccc3NC(=O)c3ccccc3Cl)CC2)c1C	x	x	0%	8%	9%	2%
Cc1cc(N2CCCC2)nc2ccc(NC(=S)NCCCN3CCC(C)CC3)cc12	i	u	23µM*	u	23µM*	u
Nc1ccccc1C#CC(=O)c1ccccc1	u	i	u	1.3µM*	u	u
CC(C)(C)OC(=O)CNC(=O)c1nc[nH]c1C(=O)NCc1ccccc1	i	i	13%	u	0%	-16%
CC1Cc2ccccc2N1C(=O)c1ccc(N2CCCC2)c([N+](=O)[O-])c1 (stereo not drawn)	i	i	-18%	u	-19%	u
CC(C)NCC(O)Cn1c2c(c3ccccc31)CCc1c-2cnn1-c1ccccc1 (stereo not drawn)	16µM*	21µM*	u	3.7µM*	-12%[9.24 µM]	5.8µM*
CCCCN(Cc1ccccc1)S(=O)(=O)c1cc(Br)cc2c1N(C(C)=O)CC2	i	i	x	u	x	u
COCCNc1nc2c(c(=O)n(C)c(=O)n2C)n1Cc1c(F)cccc1Cl	u	i	x	1.8µM*	x	2.6µM*
NC(=O)COC(=O)c1ccc(-c2ccccc2)cc1	i	i	-8%	-3%	-3%	-2%
O=C(COC(=O)c1ccc(Cl)c(S(=O)(=O)N2CCCCCC2)c1)NCc1ccccc1	i	i	-13%	23µM*	-12%	u
CCCCN(C(=O)C1CCCO1)c1c(N)n(CCC)c(=O)[nH]c1=O (stereo not drawn)	i	i	0%	2%	0%	11%
COc1ccccc1CNC(=O)CSc1cc(C)[nH]c(=O)n1	i	i	x	-2%	x	10%
O=c1c2ccccc2nc(-c2ccc(Cl)c(Cl)c2)n1O	u	u	-10%	6.5µM*	-1%	5.2µM*
Cc1cc(C(=O)CSc2nc3ccccc3o2)c(C)n1CC1CCCO1 (stereo not drawn)	i	u	-1%	9.2µM*	-10%	18µM*
COc1cc(CNCCN(C)C)c(Br)cc1OC1CCCC1	u	u	9%	18µM*	-5%	u
COc1ccc2c(-c3ccc(OCCN4CCOCC4)cc3)c(-c3ccccc3OC)sc2c1	i	i	-18%	21µM*	-18%	21µM*
CCOC(=O)c1ccccc1NC(=O)COC(=O)CCNS(=O)(=O)c1cccs1	i	i	12%	4%	24%	1%
Cc1ccccc1-c1csc(C(O)(c2ccccc2)C(F)(F)F)n1 (stereo not drawn)	i	i	u	u	u	u
CCOc1ccc(NC(C(=O)Nc2cccc(C(C)=O)c2)c2ccccc2)cc1 (stereo not drawn)	i	i	-3%	15µM*	1%	15µM*
CCOC(=O)c1c(S(=O)(=O)N2CCC(C)CC2)c(C)n(C)c1C	i	i	0%	-14%	0%	-18%
CCOC(=O)c1c(-c2ccc(C)o2)csc1NC(=O)CN1CCC(C(N)=O)CC1	i	i	u	u	u	u
COc1cc(O)c(C(=O)/C=C/c2ccccc2)c(OC)c1	u	u	u	15µM*	u	18µM*
Cc1ccc(S(=O)(=O)n2cccc2/C=C/[N+](=O)[O-])cc1	u	u	u	2.9µM*	u	2.9µM*
CCOC(=O)c1cc(S(=O)(=O)NC2CCC(C)CC2)cn1C (stereo not drawn)	i	i	0%	-2%	0%	u
SMILES	KB-3-1 cytotox	KB-V1 cytotox	HT1080-NT tox	TDP1 cell CPT	HT1080 IDH1KD tx	TDP1 cell noCPT
Cc1cc(=O)[nH]c(SCCCOc2ccc(F)cc2)n1	i	18µM*	1%	-21%	-13%	-10%
Cn1cc(-c2cnc3c(NC=O)cc(-c4cccc(C(F)(F)F)c4)cn23)cn1	u	21µM*	-44%	u	u	21µM*
CC(C)C[C@@H](CN1CCCC1CN1C(=S)NC[C@@H]1Cc1ccc(O)cc1)N1C[C@H](Cc2ccccc2)N(CC2CCCCCC2)C1=S (stereo partly drawn)	i	u	-5%	u	-13%	23µM*
Oc1cccc2oc(=S)[nH]c12	i	i	0%	-6%	-12%	-10%
Nc1cccc(Nc2ccccc2)c1	i	i	11%	0%	3%	1%
Nc1nonc1-c1nc2ccccc2n1Cc1ccc(Br)cc1	x	x	x	-20%	x	-16%
O=C(NCC(=O)N1CCN(S(=O)(=O)c2ccc3c(c2)OCCO3)CC1)c1ccccc1F	i	i	-3%	-6%	-1%	-5%
CNc1ncnc2ccc(-c3cccc(OC)c3)cc12	x	x	x	16µM*	x	23µM*
Cc1ccccc1N(C(=O)Cc1c[nH]c2ccccc12)C(C(=O)NC1CCCCC1)c1ccco1 (stereo not drawn)	i	u	u	21µM*	u	9.2µM*
Cc1cccc(C)c1NC(=O)c1csc([C@H]2C[C@H](O)[C@@H](CO)O2)n1	i	i	7%	-28%	0%	16%
O=S(=O)(NCC(c1ccc2c(c1)OCO2)N1CCOCC1)c1ccc(Br)cc1 (stereo not drawn)	i	i	-19%	16µM*	-9%	21µM*
COCCNC(=O)C1(C)CCN(Cc2noc(-c3c(C)noc3C)n2)C1 (stereo not drawn)	i	i	u	0%	15%	0%
COc1cccc(C(C)(O)c2nc(-c3cccc(C(C)C)c3)cs2)c1 (stereo not drawn)	i	i	u	u	u	23µM*
Cc1ccc2[nH]c(=O)c(CN(Cc3ccccc3)Cc3nnnn3Cc3ccco3)cc2c1	i	i	x	8.9µM*	x	u
CC(C)c1ccc(/C=C2\SC(=O)N(CC(=O)NC3CCS(=O)(=O)C3)C2=O)cc1 (stereo not drawn)	i	i	-5%	23µM*	u	16µM*
c1ccc(-c2cnc(C3CCCCC3)o2)cc1	i	i	-7%	-26%	3%	-16%
CCOC(=O)c1cnc2ccc(Cl)cc2c1Nc1ccc(S(=O)(=O)Nc2ncccn2)cc1	i	i	19%	-20%	22%	-15%
